Pf growth 48h = inhibits P. falciparum growth in the first generation, 48 h. P. falciparum luciferase growth in erythrocytes, 48 h. Potency, µM (doses to about 28.7 µM), hits mostly inhibitors. actives 5.9% (n = 310,000). AID 504832
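A one-generation exposure of luciferase-tagged malaria parasites in RPMI 1640/Albumax erythrocyte culture, 37 C and 5% CO2. Inhibition is inferred from decreased luminescence after adding detection reagent.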
LmPK inh = LmPK (Leishmania mexicana) enzyme inhibition. purified LmPK, Kinase-Glo ATP luminescence, 1 h. Potency, µM (series often up to 57.5 µM), most hits filed as inhibitors. actives 0.37% (n = 290,000)
Target sequence (Q27686 whole entry, looked up): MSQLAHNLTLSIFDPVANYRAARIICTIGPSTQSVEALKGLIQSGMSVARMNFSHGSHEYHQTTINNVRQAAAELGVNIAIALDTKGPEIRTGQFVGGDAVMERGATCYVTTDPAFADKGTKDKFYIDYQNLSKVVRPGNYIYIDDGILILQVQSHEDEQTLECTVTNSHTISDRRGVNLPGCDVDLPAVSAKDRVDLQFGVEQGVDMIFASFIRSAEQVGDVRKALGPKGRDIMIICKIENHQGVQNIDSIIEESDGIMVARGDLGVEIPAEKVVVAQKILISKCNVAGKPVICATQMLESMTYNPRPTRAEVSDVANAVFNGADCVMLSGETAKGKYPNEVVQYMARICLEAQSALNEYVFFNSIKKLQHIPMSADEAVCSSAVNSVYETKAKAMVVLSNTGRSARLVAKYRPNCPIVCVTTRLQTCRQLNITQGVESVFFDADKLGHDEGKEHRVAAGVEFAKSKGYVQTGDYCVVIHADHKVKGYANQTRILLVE
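0.1 nM LmPK, 0.5 mM PEP, 0.1 mM ADP; 50 mM imidazole pH 7.2, 7 mM MgCl2, 50 mM KCl; 1 h RT. Kinase-Glo luminescence readout, normalized to no-enzyme (full inhibition) and uninhibited wells.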
Cycloheximide cs = counter-screen for Shiga toxin inhibitors: cycloheximide protein synthesis inhibition. max response, %. cell reporter, cycloheximide protein synthesis inhibition counterscreen. AID 2314. actives 12% (n = 300,000); in the data active = max response mostly above about 13%, no sharp cut-off; inactive = mostly below about 14%; also: read at 38.3 µM for the half of the compounds with a filed dose
Pf growth 96h = P. falciparum growth inhibition at 96 hour, primary screen for plastid delayed-death inhibitors. P. falciparum luciferase reporter growth, 96 h. Potency, µM (doses to about 28.7 µM), most hits filed as inhibitors. AID 504834. actives 6.9% (n = 320,000)
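Plates of compound plus infected erythrocytes (2% hematocrit, 0.05% parasitemia final) incubate 96 hours, 37 C, 5% CO2. Detection reagent added; reduced luminescence from the parasites' luciferase reporter flags inhibition.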
Shiga toxin inh = inhibitors of Shiga toxin in Vero cells. Vero cells, Shiga toxin protein synthesis inhibition reporter. inhibition, % at 38.7 µM. actives 9.2% (n = 290,000). AID 2315; in the data active = inhibition mostly above about 28%, no sharp cut-off; inactive = mostly below about 43%
Numbers stand for hits; n = inactive; u = inconclusive; x = no result shown; [ ] = another dose, or the depositor's remark. A selection: hits, their analogues and other compounds. The true share with any hit is near 22%. Unless noted, calls follow the shape of the dose curve; as a rule, active = well fitted inhibition curve with a large enough effect; inconclusive = small, poorly fitted or top-dose-only effect, or another doubt; inactive = no such curve, though single readings can be large or run the other way.

SMILES	Pf growth 48h	LmPK inh	Cycloheximide cs	Pf growth 96h	Shiga toxin inh
O=C(c1ccc(COCC(F)(F)F)cc1)N1CCN(c2ccccn2)CC1	n	n	35.2	u	46.4
COc1ccc(/C=C/C(=O)NCC(=O)N2CCC(N(C)CCN3CCOCC3)CC2)cc1OC	n	n	n	n	n
O=C(NCc1cc2ccccc2[nH]1)C1CCC(=O)N(CCCN2CCCC2=O)C1 (stereo not given)	n	n	n	10.4µM	n
CC1CC(C)CN(C(=O)COC(=O)c2cc(S(=O)(=O)N3CCOCC3)ccc2F)C1 (stereo not given)	u	x	x	n	x
O=C(Nc1ccc2c(c1)OCCO2)C(=O)c1c[nH]c2ccccc12	n	n	n	n	21
COCCn1c(=NC(=O)c2cc3ccccc3oc2=O)sc2cc(S(N)(=O)=O)ccc21	n	n	n	n	n
Cc1ccnc(NC(=O)CNC(=O)c2ccc3c(c2)OCO3)c1	n	n	26	n	45
Cc1ccc(Cl)cc1NC(=O)CN1CCN(S(=O)(=O)N2CCC(C)CC2)CC1	n	n	n	n	n
CC1(C)CN2C(=S)N(c3ccccc3)C(c3ccccc3)N2C1 (stereo not given)	x	n	n	8.28µM	n
O=C(CN1C(=O)CSc2ccccc21)Nc1ccc2c(c1)OCCO2	x	n	29	n	n
Cc1cc(C)n(CCNC(=O)C2CCC(=O)N(Cc3ccc(Cl)cc3)C2)n1 (stereo not given)	n	n	n	n	n
CN(C(=O)c1ccc(Br)o1)C1CCCCC1	n	n	33.1	u	67.5
CC(C)(C)C(=O)Nc1cccc(-c2ncon2)c1	n	n	n	n	n
CCc1nn2cc(C(=O)c3cc(Cl)ccc3O)cnc2c1-c1ccc(F)cc1	6.57µM	n	n	u	n
COc1ccc(OC)c(S(=O)(=O)N/N=C\c2ccc3c(c2)OCO3)c1	n	n	44.4	n	72.9
CC(C)c1csc(CN2CCC(n3nccc3NC(=O)Cc3ccccc3)CC2)n1	n	n	n	u	n
O=C(CSC1=NCCS1)N1CCc2ccccc21	n	n	41	u	178
CCOC(=O)C1(CCc2ccccc2)CCN(C(=O)CCn2cnnn2)CC1	n	n	12	n	n
COc1ccc(NC(=O)CSc2nc(N)c(NC(=O)c3ccccc3F)c(=O)[nH]2)cc1	n	n	n	n	n
O=C(C1CC1)N1CCc2cc(Br)cc(S(=O)(=O)NCCN3CCOCC3)c21	n	n	n	u	n
O=C(Nc1ccn(Cc2c(F)c(F)c(F)c(F)c2F)n1)c1cccc(Cn2cc([N+](=O)[O-])cn2)c1	x	n	n	u	n
O=C(NCc1cc([N+](=O)[O-])ccc1O)c1cccnc1Sc1ccccc1Cl	u	n	n	u	n
CCOc1ccc(NC(=O)CN(C)C(=O)c2ccccc2OCCOc2ccccc2)cc1OCC	n	x	x	u	x
COC(=O)C1=C(C)N(Cc2ccc(OC)c(OC)c2)C(=O)C1	13µM	n	n	u	n
Oc1ccc2cccnc2c1	n	n	n	n	n
SMILES	Pf growth 48h	LmPK inh	Cycloheximide cs	Pf growth 96h	Shiga toxin inh
C=CCN1C(=O)/C(=C/c2ccc(OC)cc2)S/C1=N/c1nccs1	n	n	n	11.7µM	n
CSc1nc2c(c(=O)[nH]1)C(c1cccc(Br)c1)CC(=O)N2 (stereo not given)	n	n	n	n	n
CCC(C)CCCCC(=O)NC(CCN)C(=O)NC(C(=O)NC(CCN)C(=O)NC1CCNC(=O)C(C(C)O)NC(=O)C(CCN)NC(=O)C(CCN)NC(=O)C(CC(C)C)NC(=O)C(Cc2ccccc2)NC(=O)C(CCN)NC1=O)C(C)O (stereo not given)	n	x	x	n	x
COc1ccccc1Cn1c(=S)[nH]c2ccc(F)cc2c1=O	n	n	n	u	n
O=C(NCc1cccc(F)c1)c1noc2c1CCCC2	n	n	39	u	54
O=C(NCc1cccnc1)c1noc2c1CCCCC2	n	n	n	n	n
Cc1ccc(C)c(N(CC(=O)N2CCCC2)S(C)(=O)=O)c1	n	n	n	u	n
Cc1ccc(NC(=S)NC(NC(=O)c2ccccc2)C(Cl)(Cl)Cl)c(C)c1 (stereo not given)	10µM	n	n	u	n
NNc1nc(Nc2ccc([N+](=O)[O-])cc2)nc(N2CCCCCC2)n1	4.1µM	n	n	n	n
Cc1cc(C)cc(NC(=O)CCC(=O)Nc2nnc(C(C)C)s2)c1	n	n	n	n	n
O=C(C1CCCN(S(=O)(=O)c2ccc(Br)s2)C1)N1CCN(c2ccccc2)CC1 (stereo not given)	8.3µM	n	n	n	n
Cc1ccc2nc(-c3ccc(NC(=O)CSCC(=O)O)cc3)sc2c1	n	n	55	n	87
CCOC(=O)N1CCN(C(=O)CNS(=O)(=O)c2c(C)cc(C)cc2C)CC1	n	n	n	u	n
CCOC(=O)C1CCCN(S(=O)(=O)c2cc(Br)cc3c2N(C(C)=O)CC3)C1 (stereo not given)	3.7µM	n	n	u	n
O=C(N/N=C/c1cn[nH]c1-c1ccccc1)c1ccco1	n	n	26.4	n	72.4
CC12CCC(=O)N1C(C(=O)NNC(=O)COc1ccc(Br)cc1)CS2 (stereo not given)	n	x	x	n	x
CCOC(=O)CSc1nc(C(C)(C)C)nc2ccccc12	n	n	n	n	n

Screening data (PubChem BioAssay)
